The subject of the experiment is Plasmodium falciparum Sir2 (PF13_0152, Sir2A). The experiment can be described thus: pfSir2 binders on small-molecule microarrays, primary screen, biochemical, small-molecule microarray, 635 nm fluorescence (AID 1098).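 Further: score merges spot fluorescence intensity with its signal-to-noise ratio.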 The conditions noted are these: small-molecule microarray binding, fluorescence 635 nm; higher = more signal.
`CC(C)C(O)C1C=CC2C(=O)N(C)C(=O)C2N1Nc1ccccc1` (stereo not drawn) gave a composite z-score of 0.778.

The compound `Cc1c(NC(=O)/C(C#N)=C/C=C/c2ccc(N(C)C)cc2)c(=O)n(-c2ccccc2)n1C` gave a composite z-score of 0.917. `COc1cc(CO)cc(I)c1O[C@H]1C=C(C(=O)NCCO)C[C@@H](N(Cc2ccc(F)cc2)C(=O)C2CCCO2)[C@@H]1O` (stereo partly drawn) registered a composite z-score of 0.0885.

The compound `O=C1C[C@@](C(=O)NCC(F)(F)F)(c2ccc([N+](=O)[O-])cc2)[C@@H](c2ccc(CO)cc2)N1C1CCCCC1` showed a composite z-score of 1.65. `COC(=O)Cn1c(C(=O)N2CCCC2)cc2c1C[C@H]1CN(C(=O)c3ccccc3)[C@@](Cc3ccc(F)cc3)(C(=O)OC)[C@@H]21` displayed a composite z-score of 0.643. Compound `O=C(CS)NCCCCCCNC(=O)[C@H]1C[C@H]2C(=O)N[C@@H](Cc3ccccc3)C(=O)N2[C@H]1c1cccc(OCCO)c1` registered a composite z-score of 1.62.

On to `COc1cc2c(cc1OC)CN(C(=O)[C@H]1[C@@H]3C(=O)O[C@@H](c4ccccc4)[C@@H](c4ccccc4)N3[C@@H](c3ccc(OCCO)cc3)[C@]13C(=O)Nc1ccc(C#CC4(O)CCCCCC4)cc13)CC2`, for which the composite z-score stood at 1.09. The compound `O=C1O[C@H](c2ccccc2)[C@H](c2ccccc2)N2[C@H]1[C@@H](C(=O)O)[C@]1(C(=O)Nc3ccccc31)[C@H]2c1ccc(O)cc1` registered a composite z-score of 0.663.

The compound `CC(=O)N1Cc2ccccc2C[C@]2(N=C(c3ccc(OCCCO)cc3)O[C@@H]2c2ccccc2)C1=O` showed a composite z-score of 1.55. `Cc1ccc(S[C@]2(C(=O)O)CC(=O)N(Cc3ccccc3Cl)[C@@H]2c2ccc(CO)cc2)cc1`: the composite z-score was -0.189. On to `COc1c(C)cc(-c2cc3c(c(-c4ccccc4)n2)[Si](C(C)C)(C(C)C)OC3)cc1C`, for which the composite z-score came out at 0.0039.

Take `O=C(CCCCCCC(=O)Nc1ccccc1)N/N=C/c1ccccc1`: the composite z-score is 0.45. In turn, `CCOC(=O)C[C@H]1[C@H](OC(=O)Cc2ccc3c(c2)OCO3)[C@@H](NC(=O)C2CCCCC2)c2cc(OCCCO)ccc2N1C(=O)c1ccc2ccccc2n1` yielded a composite z-score of 0.774. Regarding `O=C(NC1CC1)[C@@H]1c2ccccc2C(=O)N(Cc2ccccc2)[C@H]1c1ccc(CO)cc1`, the composite z-score was 1.73. `NC(N)=NCc1cn(CCc2c[nH]c3ccccc23)nn1`: the composite z-score was found to be 0.689. To `COCCCNC(=O)[C@@]1(Sc2ccc(C)cc2)CC(=O)N(Cc2cc(C(F)(F)F)cc(C(F)(F)F)c2)[C@@H]1c1ccc(CO)cc1` belongs 1.08; to `O=C1O[C@@H](c2ccccc2)[C@@H](c2ccccc2)N2[C@@H](c3ccc(O)cc3)[C@]3(C(=O)Nc4ccc(C#CC5=CCCCC5)cc43)[C@@H](C(=O)N3CCN(c4ncccn4)CC3)[C@H]12`, 1.59.

Regarding `COCCOC(=O)N1C(=O)[C@@]2(c3cc(C#CC4=CCCCC4)ccc31)[C@H](c1ccccc1OCCO)N1[C@H](c3ccccc3)[C@H](c3ccccc3)OC(=O)[C@H]1[C@@H]2C(=O)N1CCc2cc(OC)c(OC)cc2C1`, the composite z-score worked out at 0.162. The compound `CC[C@H]1C2=C3C(CC[C@H]4C(OCc5ccc(F)cc5C(F)(F)F)OC[C@](C)([C@@H]34)N(C(=O)OC(C)(C)C)C2)C2COC(=O)OCC21` (stereo partly drawn) returned a composite z-score of 0.282. With `CO[C@H]1O[C@H](CO)[C@@H](OC(=O)Nc2ccccc2-c2ccccc2)[C@H](OC(=O)Nc2ccc3c(c2)OCO3)[C@@H]1OC(=O)Nc1ccc2c(c1)OCO2` the figure was 1.32. Compound `COCCCNC(=O)[C@@]1(Sc2ccc(C)cc2)CC(=O)N(C2Cc3ccccc3C2)[C@@H]1c1ccc(CO)cc1I` yielded a composite z-score of 0.693. With `Cc1ccc(S[C@]2(C(=O)NCc3ccccc3)CC(=O)N(C(C)C)[C@@H]2c2ccc(CO)cc2I)cc1`, the composite z-score was 0.169. For the compound `CC(C)C(O)C1C=CC2C(=O)N(C)C(=O)C2N1N(c1ccccc1)c1ccccc1` (stereo not drawn), the composite z-score was 1.09. In the case of `O=C1OCC=C[C@H]2OC34C=CCN(Cn5nnc6ccccc65)C(=O)[C@H]3N(CCCCCCO)C(=O)[C@@H]4[C@@H]12` (stereo partly drawn), the composite z-score came to 1.25. In turn, `COC(=O)[C@@]1(Cc2ccccc2)[C@H]2c3cc(C(=O)N4CCCC4)n(Cc4cc(F)cc5c4OCOC5)c3C[C@H]2CN1C(=O)c1ccccc1` yielded a composite z-score of 1.54. In turn, `O=C(O)[C@H](Cc1ccccc1)n1cc(-c2ccccn2)nn1` had a composite z-score of -0.0726. Regarding `CN(C)CCCNC(=O)[C@@]1(c2ccc([N+](=O)[O-])cc2)CC(=O)N(CC23CC4CC(CC(C4)C2)C3)[C@@H]1c1ccc(CO)cc1`, the composite z-score was found to be 1.72.

In turn, `CCOC(=O)C[C@H]1[C@H](OC(=O)c2ccc(-c3ccccc3)cc2)[C@@H](NC(=O)c2ccc3ccccc3n2)c2cc(OCCCO)ccc2N1C(=O)c1ccccc1` displayed a composite z-score of 0.418.

(Values after PubChem BioAssay.)
